Results filed as inconclusive are left out. Active and inactive are the calls of the source. The call rests on the fitted dose curve; in most records, active means well fitted cell-killing curve with a large enough effect in the repeat runs; inconclusive means weak or mixed curves, or effect the other way; inactive means flat fitted curve, though single readings scatter.
test: qHTS RealTime-Glo MT Cell Viability Assay in HEK293 cells - 40 hour (AID 1224874); settings: RealTime-Glo luminescence; max response: hits give low values; further: nearly all actives have a fitted effect of over 50% in size
Description: U.S. Tox21 Program National Center for Advancing Translational Sciences [NCATS] NIH Chemical Genomics Center [NCGC] U.S. Environmental Protection Agency [EPA] National Institutes of Environmental Health Sciences [NIEHS] National Toxicology Program [NTP] U.S. Food and Drug Administration [FDA] Tox21 Assay Overview: Measure of cell viability is critical in the cell-base assay. Analysis of cell viability is necessary for the characterization of cell responses to cytotoxic drugs and environmental stress. A RealTime-Glo MT Cell Viability Assay to monitor cell viability in real time of continues cell culture during 40 hours of compound treatment was used to screen Tox21 10K library compounds in Hek293 cells. The RealTime-Glo MT Cell Viability Assay is a nonlytic, homogeneous, bioluminescent method to measure cell viability in real time using a simple, plate-based method. The assay involves adding NanoLuc luciferase and a cell-permeant prosubstrate to cells in culture. Viable cells reduce the proprietary prosubstrate to generate a substrate for NanoLuc luciferase. This substrate diffuses from cells into the surrounding culture medium, where it is rapidly used by the NanoLuc Enzyme to produce a luminescent signal. The signal correlates with the number of viable cells, making the assay well suited for cytotoxicity studies.
Tox21 Assay Protocol Summary: The mixture of Hek293 cell suspension and reagents were dispensed at 600cells/6 ul/well in 1536-well tissue culture treated black solid bottom plates using a Multidrop dispenser. After the assay plates were incubated at a 37 C/5% CO2 incubator for 5 hours, 23 nL of compounds dissolved in DMSO, positive and negative controls was transferred to the assay plate by a pintool work station. The plates were incubated at 37 C for 40 hours. The luminescence intensity were measured at 0h, 8h, 16h, 24h, 32h and 40h time points using ViewLux plate reader during compound treatment.
On the % scale 0 is the no-effect control and ±100 the full control effect; potency means the concentration at half of the fitted maximal effect.

Compound | max response | Potency
CCCCCCCCCO | 18.9% (inactive) | –
CC(C)c1cccc(C(C)C)c1NC(=O)NS(=O)(=O)c1cc(C(C)(C)O)co1 | 6.33% (inactive) | –
CCCCCC/C=C/C=O | 35.7% (inactive) | –
Cc1cc(O)ccc1N | – | 43.9 µM (active)
SC1CCCC1 | 8.94% (inactive) | –
CC(=O)/C=C/C1C(C)=CCCC1(C)C (stereo not given) | 0% (inactive) | –
CC(C)NCC(O)c1cc(O)cc(O)c1 (stereo not given) | 1.47% (inactive) | –
COc1ccccc1OC(=O)Oc1ccccc1OC | 1.1% (inactive) | –
Nc1nc(N)c(-c2ccccc2)s1 | 5.71% (inactive) | –
CCN1CCC[C@H]1CNC(=O)c1c(OC)ccc(Br)c1OC | 12.2% (inactive) | –
CC[C@H](C)[C@H](N)C(=O)O | -1.16% (inactive) | –
ClC(Cl)(Cl)c1ccc(C(Cl)(Cl)Cl)cc1 | -9.34% (inactive) | –
CCOC(=O)CC(C)C | 6.18% (inactive) | –
CC(C)c1ccccc1C(C)C | -23.5% (inactive) | –
O=C(/C=C/c1ccc(O)c(O)c1)O[C@@H]1C[C@](O)(C(=O)O)C[C@@H](O)[C@H]1O | -3.27% (inactive) | –
CC(=O)N(CC(=O)N(C)C)c1ccccc1 | 1.18% (inactive) | –
CCCCOC(=O)c1ccccc1C(=O)OCC(CC)CCCC (stereo not given) | -10% (inactive) | –
NC1CCN(c2nc3c(cc2F)c(=O)c(C(=O)O)cn3-c2ccc(F)cc2F)C1 (stereo not given) | -1.98% (inactive) | –
N#CCCNCCC#N | 6.76% (inactive) | –
CCCCCC(CO)CCC (stereo not given) | 1.02% (inactive) | –

Compound | max response | Potency
CC(C(=O)O)c1ccc(-c2ccccc2)c(F)c1 (stereo not given) | -0.192% (inactive) | –
CC(=O)c1c(C)c([N+](=O)[O-])c(C(C)(C)C)c([N+](=O)[O-])c1C | -9.27% (inactive) | –
CCN(CC)C(C)=O | 1.69% (inactive) | –
Cc1ccc(C(C)c2ccc(C)c(C)c2)cc1C | -0.95% (inactive) | –
CC(=O)c1ccc2c(c1)[C@H](NC(=O)c1ccc(F)cc1)[C@@H](O)C(C)(C)O2 | -0.992% (inactive) | –
CCCCOC(=O)/C=C\C(=O)OCCCC | -0.0674% (inactive) | –
CCC(=O)OC(C)(C)C1CC=C(C)CC1 (stereo not given) | -0.19% (inactive) | –
CC(=O)N(O)CCCCCNC(=O)CCC(=O)N(O)CCCCCNC(=O)CCC(=O)N(O)CCCCCN | – | 21.3 µM (active)
CCOc1cc(OCC)c(C(=O)CCC(=O)O)cc1OCC | 3.3% (inactive) | –
CCOc1nc2cccc(C(=O)O)c2n1Cc1ccc(-c2ccccc2-c2nn[nH]n2)cc1 | 9.75% (inactive) | –
COC(=O)C(C)=O | -0.909% (inactive) | –
NC(N)=NN=C(/C=C/c1ccc([N+](=O)[O-])o1)/C=C/c1ccc([N+](=O)[O-])o1 | – | 0.848 µM (active)
CCCCCCCCCC(=O)OCC | -6.56% (inactive) | –
CCCCCCCCCCCCCCCCCBr | 3.16% (inactive) | –
CN1CCC(OC(c2ccccc2)c2ccccc2)CC1 | -5.84% (inactive) | –
CCN(CC)CCc1nc(-c2ccccc2)no1 | 0.0849% (inactive) | –
Cn1c(NCCN(CCO)CCCc2ccc([N+](=O)[O-])cc2)cc(=O)n(C)c1=O | -12.1% (inactive) | –
O=c1[nH]cnc2ccccc12 | -7.9% (inactive) | –
COc1ccc2[nH]c(S(=O)Cc3ncc(C)c(OC)c3C)nc2n1 (stereo not given) | -17.3% (inactive) | –
CCCc1ccccc1 | 0.274% (inactive) | –

Source: PubChem BioAssay (Tox21)
